High-throughput results deposited in PubChem BioAssay by National Center for Advancing Translational Sciences (NCATS).
Compounds with a hit are over-represented: about 2.3% of the library has one in this group of screens.
Nrf2 activator = activators of Nrf2 (ARE) signaling; AREc32 ARE-luciferase reporter (MCF7-derived line), luminescence, 24 h; Potency, µM (top dose mostly 46.1 µM), actives largely listed as activators; 410,000 tested, 0.31% active; also: nearly all actives have a fitted effect of over 65% in size
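Cells of the AREc32 ARE-luciferase line are plated in OPTI-MEM containing 5% FBS and left overnight at 37 deg C. Compounds are pinned in, incubation continues 24 hr, and firefly luciferase signal is then measured.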
A549 tox-1 = counter-screen for Nrf2 inhibitors: cytotoxicity in A549 cells. A549 ARE-Fluc cells, CellTiter-Fluor viability, 18-24 h. Potency, µM (series often up to 46 µM), usual class: inhibitors. 390,000 tested, 0.16% active. AID 504648
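A549 ARE-Fluc cells in 5% FBS OPTI-MEM, 5000 cells/well, rested 2 h then exposed to compounds in concentration-response for 18-24 h at 37 °C. Viability by CellTiter-Fluor fluorescence (Ex 405/Em 525) after 30 min; luciferase luminescence (BugLite, 15 min, RT) read afterwards.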
IDH1 R132H inh = blocks human mutant IDH1 R132H enzyme; O75874; Potency, µM (top dose mostly 76.6 µM), actives largely listed as inhibitors; IDH1-R132H enzyme, NADPH consumption, diaphorase/resazurin fluorescence; 390,000 tested, 0.093% active; also: nearly all actives have a fitted effect of over 65% in size
Target sequence (O75874 whole entry R132H, stated change not applied): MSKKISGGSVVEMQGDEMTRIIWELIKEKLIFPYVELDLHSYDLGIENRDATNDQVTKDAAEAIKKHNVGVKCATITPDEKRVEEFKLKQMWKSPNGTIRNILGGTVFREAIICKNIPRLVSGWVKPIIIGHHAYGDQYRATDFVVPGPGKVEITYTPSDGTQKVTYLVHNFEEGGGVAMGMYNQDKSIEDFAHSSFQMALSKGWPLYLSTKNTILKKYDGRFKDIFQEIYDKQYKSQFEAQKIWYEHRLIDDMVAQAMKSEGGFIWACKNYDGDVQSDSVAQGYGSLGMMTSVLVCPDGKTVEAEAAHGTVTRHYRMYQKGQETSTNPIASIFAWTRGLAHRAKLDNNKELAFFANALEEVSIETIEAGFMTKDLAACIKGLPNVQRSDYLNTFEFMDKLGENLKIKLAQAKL
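IDH1-R132H (0.5 ug/mL) preincubated 30 min with compound, then NADPH (0.016 mM) and alpha-KG (2 mM) added; 80 min at RT, pH 7.5. Remaining NADPH coupled via diaphorase/resazurin to fluorescence (540/590 nm); concentration-response curves normalized to no-enzyme control.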
Nrf2 inh = Nrf2 pathway inhibition; A549 ARE-Fluc reporter, luciferase luminescence, 18-24 h; Potency, µM (doses to about 46 µM), actives largely listed as inhibitors; 360,000 tested, 2.1% active; AID 504444; also: nearly all actives have a fitted effect of over 60% in size
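Two sequential reads on A549 ARE_Fluc cells exposed to compound for 18-24 h: a CellTiter-Fluor fluorescence read for viability, then a luciferase luminescence read for Nrf2/ARE activity.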
Giardia kill = kills Giardia lamblia; 340,000 tested, 0.15% active; Giardia lamblia trophozoite viability; activity change, % at 7.66 µM, hits read low; in the data active = activity change below about -80%; inconclusive = between about -30% and that limit;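 also: parasites exposed to compound for two days anaerobically before the ATP read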
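Giardia lamblia trophozoites (100 cells/well) were incubated with compounds for 48 h at 37 deg C under anaerobic conditions. Viability was read as ATP content by one-step luminescence after 15-30 min at room temperature.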
Apoferritin bind = binds horse apoferritin like a general anesthetic | Potency, µM (series often up to 77.5 µM), actives largely listed as inhibitors | 350,000 tested, 0.074% active | AID 485281 | apoferritin/1-aminoanthracene competitive binding, fluorescence | P02791; also: nearly all actives have a fitted effect of over 20% in size
Target sequence (P02791 2-175 limits assumed): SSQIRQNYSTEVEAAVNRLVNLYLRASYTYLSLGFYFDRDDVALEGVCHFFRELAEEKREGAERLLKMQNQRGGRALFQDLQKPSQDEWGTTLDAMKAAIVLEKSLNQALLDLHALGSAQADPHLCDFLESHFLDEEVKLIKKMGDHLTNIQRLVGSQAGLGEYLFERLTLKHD
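Concentration-response curves derived by four-parameter Hill fitting of normalized fluorescence, where compounds displaced 1-AMA from 10 uM horse apoferritin following a brief 10 min room-temperature incubation; propofol titration acted as positive control.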
FLuc counter 3 = counter-screen for Nrf2 inhibitors: firefly luciferase enzyme inhibition | 1,400 tested, 4% active | Potency, µM (doses to about 57.5 µM), hits mostly inhibitors | purified firefly luciferase, luminescence inhibition | shares compounds with Nrf2 inh; also: nearly all actives have a fitted effect of over 65% in size
A549 tox-2 = toxic to A549 ARE-Fluc cells in Nrf2 counterscreen | 1,400 tested, 2% active | Potency, µM (titrated, usually from 46.1 µM), actives largely listed as inhibitors | shares compounds with Nrf2 inh | AID 720523 | A549 ARE-Fluc cells, cytotoxicity counterscreen;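 also: cells exposed to compounds for 18 to 24 hours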
ARE-Fluc inh = reduces Nrf2 ARE reporter signal in A549 cells. A549 ARE-firefly luciferase reporter, luminescence. Potency, µM (series often up to 46.1 µM), usual class: inhibitors. AID 720524. shares compounds with Nrf2 inh. 1,400 tested, 74% active; also: nearly all actives have a fitted effect of over 65% in size
Of the large screens only hits and unclear results are named; the others gave an inactive call (follow-up assays come after a bar, where shown). Unless noted, calls follow the shape of the dose curve; as a rule, active = well fitted curve in the direction sought with a large enough effect; inconclusive = small, poorly fitted or top-dose-only effect, or another doubt; inactive = no such curve, though single readings can be large; an effect the other way counts as inactive or inconclusive.

Cc1c(Cl)cccc1NC(=O)Cn1cc(C(=O)C2CCCCC2)c2ccccc21	Nrf2 inh 2.9µM (not shown: Giardia kill) | FLuc counter 3 inactive | A549 tox-2 inactive
COc1cc(OC)c2c(c1Cl)O[C@@]1(C2=O)[C@H](C)CC(=O)C[C@@H]1OC	none (no result: Nrf2 activator, A549 tox-1, IDH1 R132H inh, Nrf2 inh, Giardia kill)
O=C(CN1CCN(c2ccccn2)CC1)Nc1ccccc1	none (no result: Nrf2 inh)
CCCN1CCN(c2ncnc3sc(C(=O)Nc4ccc(OC(F)(F)F)cc4)c(C)c23)CC1	Apoferritin bind inconclusive (no result: Nrf2 inh, Giardia kill)
COc1ccc(/C=C2\Cc3ccccc3C2=O)cc1OC	none
Cn1nnnc1Sc1ncnc2scc(-c3ccccc3C#N)c12	Nrf2 inh inconclusive (no result: Nrf2 activator, IDH1 R132H inh, Giardia kill, Apoferritin bind)
CSc1cccc(NC(=O)c2cc3c(COC(C)=O)cnc(C)c3oc2=O)c1	none (no result: Nrf2 inh, Giardia kill)
CCOC(=O)c1ccc(NS(=O)(=O)c2ccc(-c3cc(C)no3)cc2)cc1	none (no result: Giardia kill)
CC[C@H](C)[C@@H](C(=O)NCCCCCCCCCCC(=O)N1CCN(C(=O)OC(C)(C)C)CC1)n1cc(CCCCCNC(=O)OC(C)(C)C)nn1	Nrf2 inh 5.8µM (no result: Apoferritin bind) | FLuc counter 3 inactive | A549 tox-2 inactive | ARE-Fluc inh 7.3µM
O=C(NC(=S)Nc1cccc2cnccc12)c1ccccc1	Nrf2 activator inconclusive
CCOC(=O)N1CCN(S(=O)(=O)c2cc(OCC(=O)NC3CCCCC3)c(C)cc2Cl)CC1	Nrf2 inh inconclusive
CCc1ccc(-n2nc(C)c3c(C)cc(=O)n(Cc4nc(-c5ccccc5)oc4C)c32)cc1	Nrf2 inh inconclusive, Apoferritin bind inconclusive (no result: Giardia kill)
COc1ccc2nc3ccccc3[n+]([O-])c2c1	Nrf2 inh inconclusive (no result: Apoferritin bind)
Cc1cc(=O)[nH]c(N/N=C/c2cc(C)n(CC(F)(F)F)c2C)n1	Nrf2 inh 4.1µM | FLuc counter 3 inactive | A549 tox-2 inactive | ARE-Fluc inh 1.5µM
CC1(c2ccc3ccccc3c2)NC(=O)N(CC(=O)N2CCN(Cc3ccccc3)CC2)C1=O (stereo unspecified)	A549 tox-1 inconclusive, Nrf2 inh 1.3µM (no result: Apoferritin bind) | FLuc counter 3 inactive | A549 tox-2 inactive | ARE-Fluc inh 4.6µM
COc1ccc2ccc3cccc[n+]3c2c1	Nrf2 inh 4.6µM (no result: Apoferritin bind) | FLuc counter 3 inactive | A549 tox-2 inactive | ARE-Fluc inh 23µM
COCCc1nn2c(=O)cc(COC(=O)c3ccc(C(C)(C)C)cc3)nc2s1	Nrf2 inh inconclusive, Apoferritin bind inconclusive (no result: Giardia kill)
CC(C)C(=O)SCCCCCCC(=O)Nc1nc(-c2ccccc2)cs1	none (no result: Nrf2 activator, A549 tox-1, IDH1 R132H inh, Nrf2 inh, Giardia kill)
COc1cc(NS(=O)(=O)c2ccc3c(c2)CC(C)N3C(=O)C2CCC2)cc(OC)c1OC (stereo unspecified)	Nrf2 inh 6.5µM (no result: Nrf2 activator, IDH1 R132H inh, Giardia kill) | FLuc counter 3 inactive | A549 tox-2 inactive | ARE-Fluc inh 2.6µM
Cc1ccc(C(=O)Oc2ccccc2N2C(=O)C3CCCCC3C2=O)cc1 (stereo unspecified)	Nrf2 inh 1.3µM | FLuc counter 3 inactive | A549 tox-2 inactive | ARE-Fluc inh 3.3µM
Cc1ccc(S(=O)(=O)N2CCN(c3nc(-c4ccc(F)cc4)nc4cc(Cl)ccc34)CC2)cc1	none (no result: Nrf2 activator, IDH1 R132H inh, Apoferritin bind)
CCCCn1c(CN2CCN(c3ccccc3)CC2)nc2c1c(=O)n(C)c(=O)n2C	A549 tox-1 inconclusive, Nrf2 inh 4.1µM | FLuc counter 3 inactive | A549 tox-2 inactive | ARE-Fluc inh 15µM
Cc1nc2c(-c3ccccc3)c(C)[nH]n2c(=O)c1Cc1ccc(Br)cc1	A549 tox-1 inconclusive, Nrf2 inh 8.2µM (no result: Giardia kill) | FLuc counter 3 inactive | A549 tox-2 inconclusive | ARE-Fluc inh 3.3µM
